BRCA1 expr act – qHTS Assay to Identify Small Molecule Activators of BRCA1 Expression. 380,000 tested, 1.1% active. Potency, µM (highest dose often 46.1 µM), most hits filed as activators. MCF7-BRCA1-FFLuc reporter, luminescence, 48 h; response scale: scaled: vehicle 0%, 10 µM genistein 100%. AID 624202, 2012; also: nearly all actives have a fitted effect of over 80% in size
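48 h compound treatment of MCF7-BRCA1-FFLuc cells (phenol-red free MEM, 37 °C), then 15 min with luciferase substrate and luminescence imaging.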
p53 reactivator – qHTS assay for re-activators of p53 using a Luc reporter; H1299 p53-A138V BP100-luciferase reporter, luminescence, 24 h; Potency, µM (doses to about 92.2 µM), hits mostly activators; 320,000 tested, 0.063% active; also: nearly all actives have a fitted effect of over 45% in size
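p53-null H1299 cells stably carrying temperature-sensitive p53-A138V and a BP100-luciferase reporter were pinned with compounds (4-point, 1:5 series) and held 24 hrs at 37 deg C. Luminescence was read 10 min after detection reagent.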
RGS4 inh – Inhibitors of Regulator of G Protein Signaling (RGS) 4: qHTS; 390,000 tested, 0.039% active; Potency, µM (doses to about 114 µM), usual class: inhibitors; Transcreener GDP fluorescence polarization, RGS4-accelerated GTP hydrolysis; Regulator of G-protein signaling 4 (Homo sapiens), P49798; also: nearly all actives have a fitted effect of over 75% in size
Target sequence (P49798 whole entry, looked up): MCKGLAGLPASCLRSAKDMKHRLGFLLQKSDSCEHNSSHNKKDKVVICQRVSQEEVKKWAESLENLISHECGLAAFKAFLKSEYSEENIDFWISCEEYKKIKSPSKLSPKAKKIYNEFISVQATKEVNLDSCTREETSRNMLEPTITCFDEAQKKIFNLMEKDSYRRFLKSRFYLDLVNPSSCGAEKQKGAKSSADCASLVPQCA
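MLSMR compounds (23 nl, pin-transferred) preincubated 10 min at room temperature with a 500nM (2x) first reagent, then RGS4 at 900nM (2x) plus Transcreener GDP mix added; fluorescence polarization (620/688 nm) read before and after 90 min at 30 °C.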
LDHA block – qHTS assay for inhibitors of human lactate dehydrogenase; L-lactate dehydrogenase A chain (Homo sapiens), P00338; purified LDHA, NADH/diaphorase-resazurin fluorescence; stronger effect = lower value; activity change, % (values are at about 110 or 230 µM); 480,000 tested, 0.15% active; in the data active = activity change below about -30%; inconclusive = mostly about -25% to -30%
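Human LDH5 at 2 nM final in Tris HCl pH 7.4 with 0.06 mM NADH and 0.2 mM pyruvate, reacted 5 minutes at room temperature. Remaining NADH coupled via diaphorase/resazurin; resorufin fluorescence read at 0 and 20 minutes, normalized to enzyme-free and DMSO wells.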
PTHR1 ag – qHTS for PTHR1 Agonists: Primary Screen. HEK293 GP2 PTHR1 cells, GloSensor cAMP luminescence, 1 h. Potency, µM (doses to about 115 µM), hits mostly activators. 410,000 tested, 0.075% active. AID 743266, 2014; also: nearly all actives have a fitted effect of over 55% in size
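HEK-293-derived GP2 cells expressing PTHR1 and a GloSensor cAMP reporter, 3,000/well, plated overnight, given luciferin plus IBMX (each 0.5 mM as added) for 1 h at 37 °C, then compound for 1 h at 37 °C. Luminescence was read after 15 min at room temperature.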
Numbers stand for hits; n = inactive; u = inconclusive; x = no result given; ! = a repeat was not active; [ ] = dose if it differs, or a comment. Sampled rows, rich in hits. Any-hit rate of the full collection: about 1.1%. Unless noted, calls follow the shape of the dose curve; as a rule, active = well fitted curve in the direction sought with a large enough effect; inconclusive = small, poorly fitted or top-dose-only effect, or another doubt; inactive = no such curve, though single readings can be large; an effect the other way counts as inactive or inconclusive.

SMILES	BRCA1 expr act	p53 reactivator	RGS4 inh	LDHA block	PTHR1 ag
Clc1cccc(-c2nc3ccc(Cl)cn3c2Cc2ccccc2)c1	n	x	x	n	n
CCCCCc1nnc(NC(=O)C2COc3ccccc3O2)s1 (configuration not stated)	n	n	n	n	n
O=C(Oc1ccc(-c2cnc3ccccc3n2)cc1)c1cccc([N+](=O)[O-])c1	3.2µM	u	n	n	n
CCCC(=O)n1nc(-c2ccc(Cl)cc2)nc1SC	n	u	n	n	n
O=C(CCNC(=O)c1ccco1)Nc1ccc(Cl)cc1	n	n	u	n	n
Cn1ccs/c1=N\C(=O)Nc1cccc(Cl)c1	3.55µM	n	n[11.4 µM]	n	n
Cc1ccc(SCC(=O)c2ccc[nH]2)cc1	3.2µM	n	n	n	n
Brc1ccc(-c2csc(N3CCOCC3)n2)cc1	11µM	n	n	n	n
CCCCNc1ccc(/C=C2\C=Cc3ccccc32)cc1	6.3µM	x	x	n	x
N/C(=N\OC(=O)c1ccccc1Cl)c1cccnc1	n	u	n	n	n
CCc1ccc(NS(=O)(=O)c2ccc(C)c(C(=O)N3CCOCC3)c2)cc1	n	n	n	-44	n
COc1cccc(C(=O)N/N=C(\C)CC(=O)Nc2ccc(N(C)C)cc2)c1	n	n	n	n	n
CC(=O)c1cccc(Nc2nc(-c3cccc(C)c3)nc3ccccc23)c1	x	x	n	n	n
S=C(N/N=C/c1ccc(Br)cc1)N1CCCCC1	8.9µM	x	n	n	n
O=C(NCC1CC1)c1cccc2c(-c3ccc(F)c(F)c3)coc12	3.5µM	x	x	n	n
CN(C)/C=C1/Oc2c(ccc3ccccc23)C1=O	n	n	u	n	n
N#C/C(=C/c1ccccc1[N+](=O)[O-])c1ccc(C(F)(F)F)cn1	x	x	x	n	x
COc1ccc(C(=O)NCCn2cc(SCC(=O)Nc3nnc(C)s3)c3ccccc32)cc1	13µM	x	n	n	n
O=C(NN=Cc1ccccc1Cl)c1ccccc1	5.6µM	x	x	n	n
CC(Sc1n[nH]c(-c2ccccc2)n1)C(=O)Nc1cccc(C(F)(F)F)c1 (configuration not stated)	x	x	x	n	x
Cc1nn(-c2ccc(N3CCCC3)nn2)c(C)c1CCC(=O)Nc1ccc(F)c(Cl)c1	x	x	n	n	n
N#Cc1c(-c2ccccc2)cc(-c2cccs2)nc1SCCS(=O)(=O)c1nc2ccccc2s1	x	x	x	n	x
COc1cc(C#N)ccc1OCCOc1ccccc1C(C)=O	x	x	x	n	x
CCOCC(=O)Nc1c(C(=O)Nc2ccc3c(c2)OCCO3)oc2ccccc12	2µM	n	n	n	n
Cc1cc(OCc2cc(C(=O)N(C)CCc3cnn(C)c3)no2)cc(C)c1Cl	10µM	u	n	n	n
SMILES	BRCA1 expr act	p53 reactivator	RGS4 inh	LDHA block	PTHR1 ag
CCN=C1NN=C(c2ccc(C)cc2)CS1	2.2µM	u	n	n	n
COCCCNC(=O)c1cc2cc3cc(OC)ccc3nc2o1	n	n	u	n	n
CC(=NNc1ccc([N+](=O)[O-])cn1)c1ccccc1	10µM	x	n	n	n
COC(=O)c1cc(-c2ccc(C)cc2)n[nH]1	10µM	n	n	n	n
CCOC(=O)C1CCN(C(=O)c2ccc(N(C)S(C)(=O)=O)cc2)CC1	n	n	n	n	n
O=C(Nc1ccc2c(c1)OCO2)Nc1ccc(F)cc1F	3.2µM	u	n	n	n
CCN(CC)c1ccc(NC(=O)c2cc3cc(F)ccc3[nH]2)cc1	x	x	x	n	x
Cc1cc(C(c2nnnn2Cc2ccccc2)N2CCOCC2)c(C)n1-c1ccc2c(c1)OCO2 (configuration not stated)	n	32µM	n	n	n
FC(F)(F)CN1CCNCC1	x	x	x	n	x
CCCCCOC(=O)CSc1nc2c(c(=O)[nH]c(=O)n2C)n1Cc1ccc(C)cc1	x	x	x	n	x
Cc1nnc(SCC(=O)N(C)CCOc2ccc(Cl)cc2)n1Cc1ccccc1	x	x	x	n	x
O=C(Cc1ccc2ccccc2c1)Nc1cnc2ccccc2c1	x	x	x	n	x
CCC(=O)Oc1ccc(NC(=O)c2ccco2)cc1	n	n	n	n	u
COC(=O)c1c(-c2ccccc2)csc1NC(=O)c1ccco1	5µM	u	n	n	n

Screening results: PubChem BioAssay, National Center for Advancing Translational Sciences (NCATS)
